Source: PubChem BioAssay (NCI)
This is part of a sample that, as a whole, favours compounds with a hit. Of some 83,000 tested, about 20% had one in any assay.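 Note: values are percent growth. 100 is the growth of untreated cells, values between 100 and 0 indicate rising inhibition; between -100 and 0 indicates cell death.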 A number with no mark means an inactive call. Active and inactive are the calls of the source. The calls were made as follows: active = growth percent below 10; inactive = the rest.

How the values were obtained:
Assay in all cases: NCI-60 one-dose screen, 48 h (100 = growth as untreated, 0 = no growth, -100 = all killed)
Settings in all cases: 10 µM unless noted
SK-MEL-2 melanoma = tested on: SK-MEL-2 melanoma
EKVX NSCLC = tested on: EKVX NSCLC
SN12C renal = tested on: SN12C renal
UO-31 renal = tested on: UO-31 renal
TK-10 renal = tested on: TK-10 renal
ACHN renal = tested on: ACHN renal
CAKI-1 renal = tested on: CAKI-1 renal
A498 renal = tested on: A498 renal
CCRF-CEM leukemia = tested on: CCRF-CEM leukemia
SR leukemia = tested on: SR leukemia
RPMI-8226 leukemia = tested on: RPMI-8226 leukemia
OVCAR-8 ovarian = tested on: OVCAR-8 ovarian
OVCAR-5 ovarian = tested on: OVCAR-5 ovarian
OVCAR-4 ovarian = tested on: OVCAR-4 ovarian
SK-OV-3 ovarian = tested on: SK-OV-3 ovarian
IGROV1 ovarian = tested on: IGROV1 ovarian
OVCAR-3 ovarian = tested on: OVCAR-3 ovarian
HS 578T breast = tested on: HS 578T breast
NCI/ADR-RES ovarian = tested on: NCI/ADR-RES ovarian
MOLT-4 leukemia = tested on: MOLT-4 leukemia

SMILES | growth (SK-MEL-2 melanoma) | growth (EKVX NSCLC) | growth (SN12C renal) | growth (UO-31 renal) | growth (TK-10 renal) | growth (ACHN renal) | growth (CAKI-1 renal) | growth (A498 renal) | growth (CCRF-CEM leukemia) | growth (SR leukemia) | growth (RPMI-8226 leukemia) | growth (OVCAR-8 ovarian) | growth (OVCAR-5 ovarian) | growth (OVCAR-4 ovarian) | growth (SK-OV-3 ovarian) | growth (IGROV1 ovarian) | growth (OVCAR-3 ovarian) | growth (HS 578T breast) | growth (NCI/ADR-RES ovarian) | growth (MOLT-4 leukemia)
Cc1ccc(Sc2oc(-c3ccc(C)cc3)nc2[P+](c2ccccc2)(c2ccccc2)c2ccccc2)cc1 | -36% (active) | 6.65% (active) | 3.64% (active) | -22.3% (active) | 22.7% | -6.75% (active) | -23.2% (active) | -40.5% (active) | -2.03% (active) | -18.8% (active) | -37.6% (active) | 5.45% (active) | 7.79% (active) | -3.08% (active) | -3.38% (active) | -74.4% (active) | -3.45% (active) | -8.27% (active) | 1.73% (active) | 
CCCCCCCCn1ccc2cc(NC(=O)CN3CCN(c4nc(C)cc(Cl)n4)CC3)ccc21 | 122% | 93.6% | 99.5% | 58.9% | 108% | 98.1% | 87.2% | 109% | -34.6% (active) |  | 99.3% | 106% | 102% | 83.7% | 110% | 74.4% | 109% | 89.9% | 93.2% | 4.97% (active)
Clc1ccc2c(c1)N(c1ncnc3ccc(-c4cnc5[nH]ncc5c4)cc13)CC2 | 48.3% | 16.8% | 19.5% | 4.18% (active) | 13.9% | 13% | 11% | -45.2% (active) | 31.9% |  | 16.9% | 30% | 20.3% |  | -1.55% (active) | 0.128% (active) |  | -17% (active) | 40.4% | 3.68% (active)
C=C(C)[C@@H]1CC[C@]2(C)[C@H](CC=C3[C@@H]4[C@H](C)[C@@H](C)CC[C@]4(CO)CC[C@]32C)[C@@]1(C)CCCN | -24.7% (active) | 74.1% | -4.38% (active) | 34.1% | -68.3% (active) | 63.4% | 22.4% | 72.5% | 0.722% (active) |  | -33.7% (active) | -48.5% (active) | 60.6% | 5.39% (active) | 14.1% | 30% |  | 25.3% | 14.1% | -10.6% (active)
CCN(CC)c1nc(SCc2ccccc2Cl)ncc1C | 118% | 101% | 96.7% | 102% | 117% | 108% | 88.8% | 91.2% | 92.7% |  | 93.5% | 104% | 119% | 101% | 113% | 109% | 109% | 124% | 92.2% | 105%
COc1cc2c(c(OC)c1OC)C(=O)CC(c1cccc(NC(=O)c3ccc(Br)cc3)c1)O2 (stereo not drawn) | 8.79% (active) | 74.3% | 61.5% | 34.9% | 61.7% | 52.4% | 46.2% | 36.2% | 2.95% (active) | 3.88% (active) | -4.85% (active) | 14.1% | 95.4% | 53.9% | 74.7% | 45.9% | 46.5% | 71% | 8.47% (active) | 
COc1cc(CNS(=O)(=O)c2ccc(C)cc2)ccc1OCc1cn(-c2ccc(Br)cc2)nn1 | 104% | 93.1% | 105% | 69.3% | 112% | 98.4% | 91.6% | 70.6% | 90.4% |  | 87.2% | 102% |  | 97.3% | 75.3% | 103% | 112% | 95.6% | 104% | 101%
CN(C)CCCn1c2c(c3ncccc3c1=O)C(=O)c1ccccc1-2 | 81.8% | 81.7% | 34.7% | 32% | 52.3% | 15.2% | 52.7% | 57.5% | 50.4% | 15.2% | 38.2% | 31.3% | 46.5% | 61.8% | 69.6% | 43.8% | 57.4% | 75.8% | 42.7% | 
CC(C)(C)n1cc(-c2ccnc(NCCNS(=O)(=O)c3cccc4ccccc34)c2)c(-c2cccc(F)c2)n1 | -35.3% (active) | 8.04% (active) | -88.4% (active) | -38.2% (active) | -80% (active) | -58.5% (active) | -54.7% (active) | -73.1% (active) | 11% | -20.7% (active) | -31.8% (active) | 7.39% (active) | -15% (active) | -0.264% (active) | 6.65% (active) | 4.03% (active) | -68.6% (active) | -35.7% (active) | -9.97% (active) | 
COc1cccc(CNc2ncnc3c2ncn3C2OC(CO)C(O)C2O)c1O (stereo not drawn) | -6.73% (active) | 24.6% | -3.64% (active) | 7.67% (active) | 6.39% (active) | -14.3% (active) | -2.16% (active) | -0.46% (active) | -17.3% (active) |  | -28.5% (active) | 6.83% (active) | 9.68% (active) | 11.3% | -61.5% (active) | -23.4% (active) | -0.409% (active) | -27% (active) | 2.34% (active) | 0.14% (active)
N#Cc1c(NC(=O)c2ccccc2)sc2c1CCC(=O)C2 | 13.6% | 21.7% | 11.6% | -16.4% (active) | 39.5% | 5.88% (active) | -27.3% (active) | 78.3% | 7.52% (active) | 7.72% (active) | -2.69% (active) | 14.5% | 22.1% | -64.9% (active) | 64.7% | 27.4% | -4.44% (active) | 23.3% | 5.57% (active) | 
CCCC(O)Cn1ncc(C(=O)OCC)c1NC(=O)NCc1ccccc1F (stereo not drawn) | 74.3% | 95.7% | 96.8% | 74.2% | 99.1% | 107% | 80.1% | 90.7% | 76.3% |  | 67.4% | 89.9% | 108% |  | 102% | 92.9% | 91.1% | 102% | 92.6% | 71%
